Experimental findings from PubChem BioAssay AID1851 (National Center for Advancing Translational Sciences (NCATS), 2009) are described below.

Screen size: about 16,000 compounds; about 5,100 (32%) were called active. Inconclusive results (about 25%) are left out. Calls follow the shape of the dose curve; as a rule, active = well fitted curve in the direction sought with a large enough effect; inconclusive = small, poorly fitted or top-dose-only effect, or effect the other way; inactive = no such curve, though single readings can be large or run the other way. This is one part of the list.
% is scaled to controls: 0 for no effect and ±100 for the full control effect.

The assay deals with Cytochrome P450 3A4 (Homo sapiens) (UniProt P08684). Put plainly: Cytochrome panel assay with activity outcomes. The settings on record: recombinant CYP, pro-luciferin dealkylation, luminescence, p450-cyp3a4; series mostly up to 57.1 µM.
Chain of Cytochrome P450 3A4 (Homo sapiens) (P08684 whole entry, looked up): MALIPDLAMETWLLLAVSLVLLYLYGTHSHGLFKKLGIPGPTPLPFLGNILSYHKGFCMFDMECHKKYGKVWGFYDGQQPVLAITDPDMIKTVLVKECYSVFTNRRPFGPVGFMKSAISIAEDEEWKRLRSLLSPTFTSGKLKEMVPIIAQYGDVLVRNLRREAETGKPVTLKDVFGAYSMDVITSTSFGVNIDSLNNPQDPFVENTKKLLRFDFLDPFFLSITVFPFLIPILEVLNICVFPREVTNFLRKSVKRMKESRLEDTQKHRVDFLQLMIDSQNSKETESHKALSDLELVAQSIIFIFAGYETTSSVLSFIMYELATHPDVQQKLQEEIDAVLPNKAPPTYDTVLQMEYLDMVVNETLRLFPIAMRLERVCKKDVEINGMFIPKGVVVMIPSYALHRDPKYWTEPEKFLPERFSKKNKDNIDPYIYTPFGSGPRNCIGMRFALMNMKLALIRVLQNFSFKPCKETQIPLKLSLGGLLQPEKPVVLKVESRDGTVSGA
The term AC50 denotes the concentration at which the activity in the assay is half-maximal. Turning to `O=C(COc1ccccc1)Nc1cc(C(F)(F)F)ccc1N1CCCC1`, the AC50 is 3.98 µM (active). On to `CCc1nnc(NC(=O)c2c(C)nn(-c3ccccc3)c2Cl)s1`, for which the activity, negative = inhibition was 4.89% [at 2.29 µM] (inactive). Take `COc1cc2nc(N(C)CCCNC(=O)[C@@H]3CCCO3)nc(N)c2cc1OC`: the activity, negative = inhibition was -10.6% [at 25.6 µM] (inactive). On the same count and under the same terms, to `Cc1ccc(C(C)C)n1C(=O)OC(C)(C)C` belongs -18.1% [at 11.4 µM] (inactive).

For `Nc1nc(Br)c2ccccc2c1-c1ccc(F)cc1`, the AC50 was 14.1 µM (active). Same read-out and setting: to `O=C1Nc2cc(C(=O)N3CCOCC3)ccc2SC1N1CCOCC1` (configuration not stated) belongs “inactive”; to `Cc1c(C(=O)Nc2ccc(OCc3ccccc3)cc2)cccc1[N+](=O)[O-]`, “inactive”.

As for `O=C(Nc1cccc(F)c1)/C(=C\c1ccco1)NC(=O)c1cccs1`, the activity, negative = inhibition was -8.91% [at 2.29 µM] (inactive). Consider `COc1cccc(C(=O)N2N=C(c3cccc(OC)c3)CC2(O)C(F)(F)F)c1` (configuration not stated), for which the AC50 is 7.94 µM (active). On to `CC(C)(C)NC(=O)Cn1nnc(-c2ccccc2NC(=O)c2cnccn2)n1`, for which the AC50 is 3.98 µM (active). As to `CN(C)CCCN1c2ccccc2Sc2cnccc21`, the AC50 is 1.58 µM (active). Still for that read-out and setting: the figure for `O=C(N/C(=C\c1cccs1)C(=O)N1CCCCCC1)c1ccccc1` is 7.94 µM (active). Consider `COc1ccc(C)cc1NC(=O)CSc1nnc(-c2ccc(OC)c(OC)c2)n1N`, for which the AC50 is 7.94 µM (active). Still for that read-out and setting: to `COCCNc1ncnc2ccc(-c3ccccc3C(F)(F)F)cc12` belongs 15.8 µM (active); to `O=c1c(C=Nc2ccc(Oc3ccccc3)cc2)c[nH]n1-c1cccc(Cl)n1`, “inactive”; to `COc1ccc(CNc2nc(-c3cccc(C#N)c3)nc3ccccc23)c(OC)c1`, 2.51 µM (active).

On to `C=C(CC)C(=O)c1ccc(OCC(=O)O)c(Cl)c1Cl`, for which the AC50 entry was “inactive”.

As to `COc1ccc(NC(=O)CN2CCN(CC(=O)Nc3ccccc3Cl)CC2)cc1`, the half-maximal activity concentration (AC50) was 10 µM (active).

Regarding `CCN(Cc1cc(Cl)cc(C)c1O)Cc1c(O)ccc2ccccc12`, the activity, negative = inhibition is -15.9% [at 11.4 µM] (inactive). Take `O=C(CSc1nc2ccccc2s1)c1sc2sc3ccccc3[n+]2c1O`: the activity, negative = inhibition is -12.2% [at 11.4 µM] (inactive). On to `CC(C)Cn1cnc2c(SCc3ccc(Cl)cc3Cl)nc(N)nc21`, for which the AC50 was 3.98 µM (active).

In the case of `Cc1cc(C)c(-c2noc(C(=O)OC(C)(C)C)c2C(=O)OC(C)(C)C)c(C)c1`, the activity, negative = inhibition was -8.97% [at 2.29 µM] (inactive).

Consider `CS(=O)(=O)Nc1cccc(-c2nccc(Nc3ccc(F)cc3)n2)c1`, for which the AC50 was 10 µM (active).

Regarding `COC(=O)Cn1c(=O)c2c(nc(Br)n2Cc2ccccc2Cl)n(C)c1=O`, the activity, negative = inhibition is -4.19% [at 2.29 µM] (inactive). `O=C(NCCc1c[nH]c2ccccc12)[C@H]1C[C@@H]1[C@H](NP(=O)(c1ccccc1)c1ccccc1)c1ccccc1`: the half-maximal activity concentration (AC50) is 1.58 µM (active).

For `CSCC[C@@H]1NC(=O)C/C=C\[C@@H](C)COC(=O)[C@H](C)COC1=O`, the activity, negative = inhibition is -24% [at 11.4 µM] (inactive). Turning to `CCOC(=O)c1c(C)oc2c1cc(O)c1ccccc12`, the AC50 was 14.1 µM (active).

For `NC(=O)NC(=O)[C@H]1CCCC[C@@H]1C(=O)O`, the activity, negative = inhibition is 2.92% [at 11.4 µM] (inactive). For the molecule `COCCn1c(=O)c(-c2cn(C)c3ccccc23)nc2cnc(Oc3ccc(OC)cc3)nc21`, the AC50 was 3.98 µM (active). On to `O=C(O)c1ccccc1/C=N\N=C1c2ccccc2-c2ccccc21`, for which the activity, negative = inhibition is -13.2% [at 11.4 µM] (inactive). In the case of `Cc1ccc(-n2c(C)nnc2SCC(=O)N2CCc3ccccc3C2)cc1C`, the concentration at half-maximal activity (AC50) is 8.91 µM (active). For `COc1cc(OC)cc(C(=O)Nc2ccccc2C(=O)N2CCCC2)c1`, the activity, negative = inhibition is -8.41% [at 2.29 µM] (inactive). The same measure, in the same setting: to `CC(C)c1ccc2c(c1)C(c1ccc(N3CCOCC3)cc1)=NNC(c1cccs1)=N2` belongs 9.44% [at 2.29 µM] (inactive). For the molecule `O=C(Nc1ccccc1N1CCOCC1)c1ccccc1[N+](=O)[O-]`, the AC50 entry was “inactive”.

Turning to `COc1ccccc1CN1CCCC2(CCN(S(C)(=O)=O)CC2)C1`, the AC50 result is “inactive”.

Consider `CC(=O)N1CCC2(CCCN(c3ncccn3)C2)CC1`, for which the AC50 entry was “inactive”.

`CC(=O)Oc1ccccc1C(=O)Oc1ccccc1C(=O)O`: the AC50 result was “inactive”. With `O=C(Nc1cc2c(oc1=O)CCCC2=O)c1ccc(Cl)cc1`, the AC50 entry is “inactive”. As to `Clc1ccc(CSc2nccn2Cc2ccccc2)cc1`, the half-maximal activity concentration (AC50) is 7.08 µM (active). Still for that read-out and setting: to `COC(Cn1c(C)c(C(C)=O)c(C(C)=O)c1C)OC` belongs “inactive”; to `CSc1nc(Cl)cc(N(CCO)CCO)n1`, “inactive”. The same measure, in the same setting: the figure for `COc1ccc(CNc2ncncc2-c2ccc3c(c2)OCO3)c(OC)c1` is 0.126 µM (active). Still for that read-out and setting: to `COc1ccc(/C=C2\CCCC3C2=NN(C(=O)c2ccco2)C3c2ccc(OC)c(OC)c2)cc1OC` (configuration not stated) belongs 7.94 µM (active).

Take `Cc1ccc(SCCCn2cnc3ccccc3c2=O)cc1`: the AC50 is 11.2 µM (active).

In the case of `COc1ccc(C(=O)N2CCC3(CCN(C)CC3)CC2)cc1`, the AC50 result was “inactive”. For the molecule `COc1cccc(-c2noc(-c3cccnc3)n2)c1`, the AC50 is 5.01 µM (active). Same read-out and setting: to `COC(=O)CNC(c1ccccc1Cl)c1cc(Br)ccc1NC(=O)CCN1CCOCC1` (configuration not stated) belongs 3.55 µM (active); to `O=C(Nc1cccc(Cl)c1Cl)c1snnc1-c1ccccc1`, “inactive”; to `CC1CCN(CC(=O)N2c3ccccc3Sc3cc4ccccc4cc32)CC1`, 3.98 µM (active).

On to `CN1C(=O)/C(=C\c2ccccc2)Sc2ccc(C(=O)N3CCN(c4ccccn4)CC3)cc21`, for which the AC50 is 14.1 µM (active).

`COc1cccc(/C=N/NC(=O)c2cc(-c3cccn3C)n[nH]2)c1`: the activity, negative = inhibition is -9.54% [at 2.29 µM] (inactive).

For the molecule `CCCCN(C)CCCNC(=O)CCn1nc(-c2ccccc2)ccc1=O`, the AC50 entry is “inactive”. Same read-out and setting: the entry for `Cc1cc(NC(=O)NC(=O)c2ccc(F)cc2F)n[nH]1` is “inactive”; for `Cn1c(=O)c2c(n(Cc3ccccc3)c1=O)NC(=O)C2CC(=O)NCc1cccc(Cl)c1` (configuration not stated) it is 6.31 µM (active). With `C=CCNc1cnn(-c2ccc(C)cc2)c(=O)c1Cl`, the concentration at half-maximal activity (AC50) was 4.47 µM (active). `COc1ccc(CNc2nc(-c3cccc(NS(C)(=O)=O)c3)nc3ccccc23)c(OC)c1`: the AC50 is 2.51 µM (active). Same read-out and setting: to `COc1cc2c(cc1C(F)(F)F)N(C(=O)Nc1cc(F)cc(-c3cccnc3)c1)CC2` belongs 2.51 µM (active).
